Assay results from PubChem BioAssay.
The source made the active and inactive calls.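 How the source made its calls: active means Her2 level under about 52% in both replicate screens, with viability over 70% of control (limit read from the data); inconclusive means Her2 under the limit in one screen only, or viability under 70%; inactive means Her2 level above the set limit.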

System: not listed separately
Experiment: Her2 expression decrease, cell viability multiplex – SKBR3 breast tumor cells, AlphaScreen, ATP viability, primary screen (AID 461);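 on viability: percent of carrier control wells set as 100% viability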
Details: SKBR3 Her2 protein level, 18-24 h, measured here: SKBR3 viability, ATP luminescence, at 10 µM
Compound `Cc1ccc(NC(=O)c2cc(-c3ccc(C)o3)nc3ccccc23)nc1` has a viability of 80%.
For `CCc1cccc(NC(=O)Cn2cc3c(n2)CCCC3)c1`, the viability was 105%.
`CCN(CC)C(=O)C1CCCN(c2ncnc3c2cnn3-c2ccc(Cl)cc2)C1` (stereo not given) showed a viability of 94.5%.
For `Cc1cccc(NC(=O)CS(=O)(=O)c2cn(C)c3ccccc23)c1`, the viability was 98%.
For `O=C(CN1C(=O)c2ccccc2S1(=O)=O)NCc1ccccc1Cl`, the viability was 90.5%.
Work on `Cn1cnc2cc(NC(=O)c3ccc(Cl)cc3)ccc21` yielded a viability of 91.5%.
Compound `COC(=O)c1cn(NC(=O)C2CCCO2)c(=O)c2ccccc12` (stereo not given) has a viability of 109%.
For `O=C(c1ccc(Cl)s1)N1CCN(c2nc3ccccc3s2)CC1`, the viability was 84%.
Compound `O=C(Nc1ccc(N2C(=O)C3C4C=CC(C4)C3C2=O)cc1)Nc1nncs1` (stereo not given) has a viability of 92%.
`CNC(=O)c1ccccc1NC(=O)c1c(O)c2c([nH]c1=O)CCCC2` showed a viability of 112%.
In the case of `COc1ccccc1CNC(=O)CCn1c(=O)[nH]c2ccsc2c1=O`, the viability is reported as 97.5%.
`Cc1ccc(-c2nc3cc(NC(=O)C(C)C)ccc3o2)cc1` gave a viability of 87%.
Work on `COc1ccccc1N1CCN(C(=O)c2cc(C3CC3)on2)CC1` yielded a viability of 84%.
Work on `CCCCN(C(=O)c1ccc(Cl)cc1)C1CC2CCC(C1)N2C` (stereo not given) yielded a viability of 87.5%.
`COc1ccc(OC)c2[nH]c(=O)c(CCNC(=O)C(C)C)cc12` showed a viability of 109%.
For `COc1ccccc1S(=O)(=O)Cc1ccc(C(=O)N2CCN(c3ccccn3)CC2)o1`, the viability was 101%.
In the case of `CCC(=O)c1cc(F)c(N2CCN(C(=O)c3ccco3)CC2)cc1C`, the viability is reported as 82%.
For `CC(C)Cc1nnc(NS(=O)(=O)c2ccc(Cl)cc2)s1`, the viability was 91.5%.
In the case of `COc1ccc(N2C(=O)CCC(C(=O)N3CCCCC3)C2c2ccc(OC)c(OC)c2)cc1` (stereo not given), the viability is reported as 100%.
With `Cc1c(C#N)c2ccccc2n1CC(=O)N1CCc2ccccc2C1` the viability was 102%.
In the case of `COCCCNC(=O)c1ccc(CS(=O)(=O)c2ccc(OC)cc2)o1`, the viability is reported as 104%.
`CCCCSc1nc2c(cnn2-c2ccc(F)cc2)c(=O)[nH]1` showed a viability of 93.5%.
In the case of `COc1ccc2[nH]c(C)c(CCN3C(=O)OC(C)(C)C3(C)O)c2c1` (stereo not given), the viability is reported as 100%.
In the case of `CCCCOCCCNC(=O)COc1ccccc1`, the viability is reported as 103%.
With `c1ccc(-c2cn3cccnc3n2)cc1` the viability was 118%.
In the case of `CCCCn1c(SCC(=O)OCC)nc2c1c(=O)[nH]c(=O)n2C`, the viability is reported as 100%.
In the case of `O=C(CCn1c(=O)oc2ccccc21)NCc1ccco1`, the viability is reported as 106%.
In the case of `CN(C)C(=O)N1CCN(C(=O)c2ccco2)CC1`, the viability is reported as 116%.
With `CC(=O)C1=C(C)Nc2ncnn2C1c1cccc(OCc2ccccc2)c1` (stereo not given) the viability was 102%.
In the case of `CC1Cc2nc(SCC(=O)N3CCCc4ccccc43)n(C)c(=O)c2S1` (stereo not given), the viability is reported as 97%.
`CCOC(=O)N1CCN(C(=O)c2ccc3nc4ccsc4c(=O)n3c2)CC1` showed a viability of 97.5%.
With `CC(C)(C)SCCNC(=O)CN1C(=O)c2ccccc2S1(=O)=O` the viability was 97%.
`COc1cccc(-c2nnc(NC(C)=O)o2)c1` showed a viability of 93.5%.
`CCCCc1cc(=O)oc2cc(OCC(=O)N(CC)CC)c(Cl)cc12` gave a viability of 98%.
Work on `CCOC(=O)CCc1c(C)nc2cc(-c3ccc(F)cc3)[nH]n2c1=O` yielded a viability of 97%.
Compound `CN(Cc1ccccc1)S(=O)(=O)c1ccc(S(=O)(=O)N2CCN(CCC#N)CC2)cc1` has a viability of 91%.
For `Cc1ccc(-n2c3c(cc(C(=O)NCCCN4CCOCC4)c2=O)C(=O)CC(C)(C)C3)cc1`, the viability was 109%.
For `COc1cc2c(cc1OC)C(c1ccc(C)o1)CC(=O)N2` (stereo not given), the viability was 81.5%.
`O=C(Nc1ccc2c(c1)OCO2)c1ccc(CN2CCOCC2)cc1` showed a viability of 97.5%.
`CC1Cn2c(nnc2-c2ccc(F)cc2)S1` (stereo not given) gave a viability of 112%.

Biological target: Receptor tyrosine-protein kinase erbB-2 (Homo sapiens) (UniProt P04626)
Sequence (P04626 whole entry, looked up): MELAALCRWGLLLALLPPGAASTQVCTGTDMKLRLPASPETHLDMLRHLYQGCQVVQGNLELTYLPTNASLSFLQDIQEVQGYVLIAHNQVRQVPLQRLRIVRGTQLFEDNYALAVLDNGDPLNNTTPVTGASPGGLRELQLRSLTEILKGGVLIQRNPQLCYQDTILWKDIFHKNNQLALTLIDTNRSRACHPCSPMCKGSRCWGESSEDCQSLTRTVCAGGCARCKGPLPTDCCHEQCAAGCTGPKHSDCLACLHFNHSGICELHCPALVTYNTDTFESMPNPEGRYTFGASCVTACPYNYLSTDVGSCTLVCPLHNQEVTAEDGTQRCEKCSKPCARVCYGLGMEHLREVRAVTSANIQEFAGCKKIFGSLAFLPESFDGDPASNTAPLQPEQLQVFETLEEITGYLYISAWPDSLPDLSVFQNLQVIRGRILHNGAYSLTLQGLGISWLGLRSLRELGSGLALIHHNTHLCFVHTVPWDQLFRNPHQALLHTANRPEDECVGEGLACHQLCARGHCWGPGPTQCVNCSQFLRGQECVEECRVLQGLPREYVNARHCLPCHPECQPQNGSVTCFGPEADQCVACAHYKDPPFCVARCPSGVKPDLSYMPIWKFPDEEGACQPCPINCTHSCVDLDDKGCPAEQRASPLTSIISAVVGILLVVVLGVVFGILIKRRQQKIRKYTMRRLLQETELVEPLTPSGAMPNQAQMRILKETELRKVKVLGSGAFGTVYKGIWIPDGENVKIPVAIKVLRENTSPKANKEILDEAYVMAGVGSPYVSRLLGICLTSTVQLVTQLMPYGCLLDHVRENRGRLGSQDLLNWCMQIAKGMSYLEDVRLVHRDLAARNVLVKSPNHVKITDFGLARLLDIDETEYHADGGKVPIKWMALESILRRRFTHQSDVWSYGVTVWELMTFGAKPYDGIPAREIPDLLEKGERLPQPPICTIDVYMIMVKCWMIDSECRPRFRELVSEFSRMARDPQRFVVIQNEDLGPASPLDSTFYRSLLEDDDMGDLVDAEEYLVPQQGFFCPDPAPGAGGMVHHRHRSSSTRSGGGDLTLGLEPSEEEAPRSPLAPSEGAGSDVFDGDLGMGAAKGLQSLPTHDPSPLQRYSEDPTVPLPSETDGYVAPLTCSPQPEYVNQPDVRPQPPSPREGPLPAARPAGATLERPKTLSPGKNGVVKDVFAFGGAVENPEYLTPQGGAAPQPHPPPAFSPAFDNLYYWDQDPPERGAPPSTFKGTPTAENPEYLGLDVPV
Experiment: as above
Details: 18-24 h, at 10 µM, stronger effect = lower value
With `Cc1ccc(NC(=O)c2cc(-c3ccc(C)o3)nc3ccccc23)nc1` the Her2 level was 74% (inactive).
In the case of `CCc1cccc(NC(=O)Cn2cc3c(n2)CCCC3)c1`, the Her2 level is reported as 95.5% (inactive).
For `CCN(CC)C(=O)C1CCCN(c2ncnc3c2cnn3-c2ccc(Cl)cc2)C1` (stereo not given), the Her2 level was 96.5% (inactive).
With `Cc1cccc(NC(=O)CS(=O)(=O)c2cn(C)c3ccccc23)c1` the Her2 level was 95.5% (inactive).
In the case of `O=C(CN1C(=O)c2ccccc2S1(=O)=O)NCc1ccccc1Cl`, the Her2 level is reported as 108% (inactive).
With `Cn1cnc2cc(NC(=O)c3ccc(Cl)cc3)ccc21` the Her2 level was 90.5% (inactive).
For `COC(=O)c1cn(NC(=O)C2CCCO2)c(=O)c2ccccc12` (stereo not given), the Her2 level was 76% (inactive).
With `O=C(c1ccc(Cl)s1)N1CCN(c2nc3ccccc3s2)CC1` the Her2 level was 78% (inactive).
For `O=C(Nc1ccc(N2C(=O)C3C4C=CC(C4)C3C2=O)cc1)Nc1nncs1` (stereo not given), the Her2 level was 108% (inactive).
For `CNC(=O)c1ccccc1NC(=O)c1c(O)c2c([nH]c1=O)CCCC2`, the Her2 level was 79% (inactive).
For `COc1ccccc1CNC(=O)CCn1c(=O)[nH]c2ccsc2c1=O`, the Her2 level was 102% (inactive).
In the case of `Cc1ccc(-c2nc3cc(NC(=O)C(C)C)ccc3o2)cc1`, the Her2 level is reported as 112% (inactive).
In the case of `COc1ccccc1N1CCN(C(=O)c2cc(C3CC3)on2)CC1`, the Her2 level is reported as 110% (inactive).
With `CCCCN(C(=O)c1ccc(Cl)cc1)C1CC2CCC(C1)N2C` (stereo not given) the Her2 level was 120% (inactive).
With `COc1ccc(OC)c2[nH]c(=O)c(CCNC(=O)C(C)C)cc12` the Her2 level was 118% (inactive).
For `COc1ccccc1S(=O)(=O)Cc1ccc(C(=O)N2CCN(c3ccccn3)CC2)o1`, the Her2 level was 84.5% (inactive).
With `CCC(=O)c1cc(F)c(N2CCN(C(=O)c3ccco3)CC2)cc1C` the Her2 level was 90.5% (inactive).
For `CC(C)Cc1nnc(NS(=O)(=O)c2ccc(Cl)cc2)s1`, the Her2 level was 98% (inactive).
In the case of `COc1ccc(N2C(=O)CCC(C(=O)N3CCCCC3)C2c2ccc(OC)c(OC)c2)cc1` (stereo not given), the Her2 level is reported as 90.5% (inactive).
With `Cc1c(C#N)c2ccccc2n1CC(=O)N1CCc2ccccc2C1` the Her2 level was 120% (inactive).
For `COCCCNC(=O)c1ccc(CS(=O)(=O)c2ccc(OC)cc2)o1`, the Her2 level was 105% (inactive).
In the case of `CCCCSc1nc2c(cnn2-c2ccc(F)cc2)c(=O)[nH]1`, the Her2 level is reported as 92% (inactive).
With `COc1ccc2[nH]c(C)c(CCN3C(=O)OC(C)(C)C3(C)O)c2c1` (stereo not given) the Her2 level was 108% (inactive).
In the case of `CCCCOCCCNC(=O)COc1ccccc1`, the Her2 level is reported as 104% (inactive).
For `c1ccc(-c2cn3cccnc3n2)cc1`, the Her2 level was 88.5% (inactive).
With `CCCCn1c(SCC(=O)OCC)nc2c1c(=O)[nH]c(=O)n2C` the Her2 level was 93% (inactive).
In the case of `O=C(CCn1c(=O)oc2ccccc21)NCc1ccco1`, the Her2 level is reported as 115% (inactive).
With `CN(C)C(=O)N1CCN(C(=O)c2ccco2)CC1` the Her2 level was 114% (inactive).
With `CC(=O)C1=C(C)Nc2ncnn2C1c1cccc(OCc2ccccc2)c1` (stereo not given) the Her2 level was 104% (inactive).
In the case of `CC1Cc2nc(SCC(=O)N3CCCc4ccccc43)n(C)c(=O)c2S1` (stereo not given), the Her2 level is reported as 91% (inactive).
For `CCOC(=O)N1CCN(C(=O)c2ccc3nc4ccsc4c(=O)n3c2)CC1`, the Her2 level was 102% (inactive).
For `CC(C)(C)SCCNC(=O)CN1C(=O)c2ccccc2S1(=O)=O`, the Her2 level was 92.5% (inactive).
For `COc1cccc(-c2nnc(NC(C)=O)o2)c1`, the Her2 level was 99.5% (inactive).
For `CCCCc1cc(=O)oc2cc(OCC(=O)N(CC)CC)c(Cl)cc12`, the Her2 level was 112% (inactive).
With `CCOC(=O)CCc1c(C)nc2cc(-c3ccc(F)cc3)[nH]n2c1=O` the Her2 level was 99% (inactive).
In the case of `CN(Cc1ccccc1)S(=O)(=O)c1ccc(S(=O)(=O)N2CCN(CCC#N)CC2)cc1`, the Her2 level is reported as 116% (inactive).
In the case of `Cc1ccc(-n2c3c(cc(C(=O)NCCCN4CCOCC4)c2=O)C(=O)CC(C)(C)C3)cc1`, the Her2 level is reported as 110% (inactive).
For `COc1cc2c(cc1OC)C(c1ccc(C)o1)CC(=O)N2` (stereo not given), the Her2 level was 87.5% (inactive).
For `O=C(Nc1ccc2c(c1)OCO2)c1ccc(CN2CCOCC2)cc1`, the Her2 level was 88% (inactive).
In the case of `CC1Cn2c(nnc2-c2ccc(F)cc2)S1` (stereo not given), the Her2 level is reported as 105% (inactive).
